Laboratory results reported in PubChem BioAssay AID1851 (National Center for Advancing Translational Sciences (NCATS), 2009).
Hit rate of the full screen: of about 16,000 compounds, about 4,000 (25%) were called active. About 26% were inconclusive and are not listed. A selection follows. A number with no mark means an inactive call. The call rests on the fitted dose curve; in most records, active means well fitted curve in the direction sought with a large enough effect; inconclusive means small, poorly fitted or top-dose-only effect, or effect the other way; inactive means no such curve, though single readings can be large or run the other way.
On the % scale 0 is the no-effect control and ±100 the full control effect.

Each compound was assayed against Cytochrome P450 2C9 (Homo sapiens) (UniProt P11712) (assay: Cytochrome panel assay with activity outcomes). Details: recombinant CYP, pro-luciferin dealkylation, luminescence, p450-cyp2c9; series mostly up to 57.1 µM; activity, negative = inhibition: at the top concentration.
Sequence of Cytochrome P450 2C9 (Homo sapiens) (P11712 whole entry, looked up): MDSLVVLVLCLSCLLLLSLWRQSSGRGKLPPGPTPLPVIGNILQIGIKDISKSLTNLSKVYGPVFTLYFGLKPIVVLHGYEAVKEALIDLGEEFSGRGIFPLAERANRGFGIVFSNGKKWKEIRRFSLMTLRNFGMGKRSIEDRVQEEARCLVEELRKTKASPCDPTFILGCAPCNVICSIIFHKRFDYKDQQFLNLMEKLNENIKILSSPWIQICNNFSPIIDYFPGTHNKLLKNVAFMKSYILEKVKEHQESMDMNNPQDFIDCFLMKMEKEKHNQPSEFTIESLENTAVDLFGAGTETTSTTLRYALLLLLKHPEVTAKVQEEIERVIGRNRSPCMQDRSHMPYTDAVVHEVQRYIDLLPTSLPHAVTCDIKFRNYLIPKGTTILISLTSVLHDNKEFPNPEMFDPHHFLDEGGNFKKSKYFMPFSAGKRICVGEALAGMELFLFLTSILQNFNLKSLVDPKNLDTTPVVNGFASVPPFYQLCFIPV
`NC(=Nc1ccccc1)NC(=O)c1nc(Cl)c(N)nc1N` was tested, and the “activity, negative = inhibition” value was -6.89%. `CCCOc1ccccc1-c1nc2n[nH]nc2c(=O)[nH]1` was tested, and the AC50 was “inactive”. Compound `Cc1cnc(CNc2cc(-c3ccccc3C)ncn2)cn1` has an activity, negative = inhibition of -11.2% [at 2.29 µM]. With `Nc1ncnc2c1ncn2C1CCCC1` the “activity, negative = inhibition” value was -3.04%. With `O=C(O)C1C2C=CC3(CN(Cc4ccccn4)C(=O)C13)O2` (configuration not stated) the “activity, negative = inhibition” value was -6.93%. In the case of `N#Cc1cccc(NC(=O)N2CCCC3(CCN(C(=O)c4ccco4)CC3)C2)c1`, the AC50 is reported as 3.98 µM (active). With `COC(=O)c1[nH]c(C)c(/C(O)=C2\C(=O)C(=O)N(CCN(C)C)C2c2cccs2)c1C` (configuration not stated) the “activity, negative = inhibition” value was 20%. In the case of `O=C1c2ccccc2-c2ccc(NC(=O)[C@H]3CCCC[C@@H]3C(=O)O)cc21`, the activity, negative = inhibition is reported as -10.8% [at 11.4 µM]. Compound `Nc1ncnc2c1ncn2CCCCC(=O)O` has an activity, negative = inhibition of 9.41% [at 11.4 µM]. With `O=C(CSc1nnnn1-c1ccccc1)NCc1cccs1` the “activity, negative = inhibition” value was 21.8%. `Cc1ccccc1NC(=S)NN1CCN(C)CC1` was tested, and the “activity, negative = inhibition” value was -10.3%. For `COc1ccc2oc(=O)c(NC(=O)C3CCCCC3)cc2c1`, the “activity, negative = inhibition” value was -3.66%. With `O=C(N/N=C/c1ccco1)c1ccc(Br)o1` the “activity, negative = inhibition” value was 16.9%. With `CC1(C)O[C@H]2C[C@@H]3[C@H]4CCC5=CC(=O)CC[C@@]5(C)[C@]4(F)[C@@H](O)C[C@@]3(C)[C@@]2(C(=O)CCl)O1` the activity, negative = inhibition was -18.2% [at 25.6 µM]. With `CC(C)OC(=O)CN1CCN(C2c3ccccc3-c3ccccc32)CC1` the AC50 was 14.1 µM (active). With `O=C(Cn1ccc([N+](=O)[O-])n1)NCc1cccs1` the “activity, negative = inhibition” value was -58.8%. In the case of `O=[N+]([O-])c1ccc(N2CCCC2)cc1NCc1ccccc1`, the AC50 is reported as 1.58 µM (active). `COCCNc1nc(-c2ccccc2CN(C)C)nc2ccccc12` showed an activity, negative = inhibition of 1.68% [at 2.29 µM]. `COc1ccc(C(=O)N2CCC3(CCCN(CC(C)C)C3)CC2)cc1` was tested, and the “activity, negative = inhibition” value was 6.29%. With `O=c1[nH]c(=S)c2[nH]c(=O)n(-c3ccccc3)c2[nH]1` the activity, negative = inhibition was -16.7% [at 11.4 µM]. In the case of `CCOc1cc(/C=C2/C(=O)N(c3ccccc3)N=C2C)ccc1OC(=O)c1ccco1`, the AC50 is reported as 0.631 µM (active). `CC(=O)Nc1ccc(NC(=O)C/C(C)=N/NC(=O)C(=O)N2CCCC2)cc1` was tested, and the “activity, negative = inhibition” value was 8.88%. In the case of `Cc1cc(Cl)ccc1NC(=O)CN1CCC(C(O)(c2ccccc2)c2ccccc2)CC1`, the AC50 is reported as 7.08 µM (active). `Cc1ccccc1-c1cc(NCc2cccnc2)ncn1` showed an activity, negative = inhibition of -13% [at 2.29 µM]. `CCN1C(=O)[C@H]2[C@H]3[C@H](O)[C@H](O)C/C(=N/O[C@@H](C)c4cn([C@H]5COC[C@H]5O)nn4)[C@@H]3CC[C@@H]2C1=O` was tested, and the “activity, negative = inhibition” value was 9.59% [at 11.4 µM]. With `CCOc1ccc2[nH]c(=O)c(CN(CCc3ccccc3)C(=O)N3CCCC3)cc2c1` the AC50 was 7.94 µM (active). With `Cc1cc(Cl)ccc1Oc1ncnc2oc(-c3ccccc3)cc12` the AC50 was 4.47 µM (active). With `CCOC(=O)n1c(=O)n(Cc2c(Cl)cccc2Cl)c2ccccc21` the AC50 was 3.98 µM (active). With `O=c1c(-c2ccc(F)cc2)nc2cnc(N3CCNCC3)nc2n1C1CC1` the AC50 was 1 µM (active). In the case of `C#C[C@H](N)CCC(=O)O`, the “activity, negative = inhibition” value is reported as 13.6%. Compound `CN1CCN(c2ncnc3ccc(-c4ccccc4Cl)cc23)CC1` has an activity, negative = inhibition of -20.9% [at 2.29 µM]. `CCNc1ncc2nc(-c3cc(F)cc(F)c3)c(=O)n(-c3ccc(OC)cc3)c2n1` was tested, and the “activity, negative = inhibition” value was 13.1%. `CN(C)C(=O)c1ccc(-c2nccc(N(C)Cc3ccco3)n2)cc1` was tested, and the activity, negative = inhibition was 0.769% [at 2.29 µM]. For `CCCCCCCC/C=C\CCCCCCCC(=O)NCCc1ccc(O)c(O)c1`, the AC50 was 1.58 µM (active). With `CS(=O)(=O)N1CCC2(CCCN(C(c3ccccc3)c3ccccc3)C2)CC1` the AC50 was 12.6 µM (active). `Cc1cc(OC(=O)c2ccc(Cl)cc2Cl)nc(C)n1` was tested, and the AC50 was 5.62 µM (active). `CCCn1nc(Oc2nc(NCC)nc(NC(C)C)n2)ccc1=O` was tested, and the “activity, negative = inhibition” value was -18.8%. For `Cc1nn(C(=O)c2ccco2)c(C)c1Sc1ccc(Br)cc1`, the AC50 was 3.98 µM (active). For `Cc1n[nH]c(=O)n1-c1cccc(C(F)(F)F)c1`, the “activity, negative = inhibition” value was -26.8%. With `C#CCCCO/N=C1/C[C@@H](O)[C@@H](O)[C@@H]2[C@@H]3C(=O)N(CCC(=O)OCC)C(=O)[C@H]3CC[C@H]12` the activity, negative = inhibition was 12.8% [at 11.4 µM]. With `COc1cccc(Nc2ncc3nc(CCc4ccccc4)c(=O)n(Cc4cccs4)c3n2)c1` the “activity, negative = inhibition” value was 11%. For `O=C(c1csnn1)N1CCC2(CCCN(c3ccc(-c4ccccc4)cc3)C2)CC1`, the “activity, negative = inhibition” value was -4.41%. In the case of `O=S(=O)(N/N=C\c1cn(-c2ccccc2)nc1-c1ccccc1)c1ccccc1`, the AC50 is reported as 4.47 µM (active). In the case of `CCC(=O)O[C@H](CC(=O)O)C[N+](C)(C)C`, the “activity, negative = inhibition” value is reported as -21.4%. `CCCSC1=C(C#N)C(c2cccnc2)C(C(=O)OCC)=C(c2ccccc2)N1` (configuration not stated) was tested, and the AC50 was 8.91 µM (active). For `CN(C)C(=O)c1ccc(-c2nc(-n3ccnc3)c3ccccc3n2)cc1`, the activity, negative = inhibition was -0.507% [at 2.29 µM]. `CC(C)(C)c1ccc(-c2nnc(SCC(=O)c3ccc4c(c3)OCCO4)o2)cc1` was tested, and the AC50 was 3.16 µM (active). For `COCCOC(=O)C1=C(C)NC(=O)N(C(C)=O)C1c1ccc(Cl)cc1` (configuration not stated), the AC50 was 4.47 µM (active). With `Cc1ccc2cc(C)c3nnc(SCC(=O)NCc4ccco4)n3c2c1` the AC50 was 15.8 µM (active). `CCNc1ncc2nc(-c3ccccc3)c(=O)n(Cc3cccc(OC)c3)c2n1` was tested, and the “activity, negative = inhibition” value was -22.8%. `COc1ccc(-c2nnc(-c3cccnc3)o2)cc1` was tested, and the “activity, negative = inhibition” value was -20.5%. For `COc1ccc(O[C@H]2C=C[C@@H](c3ccccc3)O[C@H]2COC(=O)CC/C(C)=N\O[C@@H](C)c2cn([C@H](CO)Cc3ccccc3)nn2)cc1`, the AC50 was 1.26 µM (active). `Cc1onc(-c2ccccc2Cl)c1C(=O)NCC(=O)O` was tested, and the “activity, negative = inhibition” value was -18%. For `CCN(CC)C[C@@H](O)c1ccc2ccc3ccccc3c2c1`, the “activity, negative = inhibition” value was -3.91% [at 11.4 µM]. With `O=C(Nc1c[nH]c(=O)[nH]c1=O)Oc1ccccc1` the activity, negative = inhibition was 1.86% [at 11.4 µM]. With `c1ccn(-c2ccc(N3CCOCC3)cc2)c1` the “activity, negative = inhibition” value was -4.63%. `O=C(Nc1ccccc1)N1CCCC(c2nc(-c3ccc(F)cc3)no2)C1` (configuration not stated) was tested, and the AC50 was 14.1 µM (active). For `CC(C)(C)c1cc2c(O)c(c1)Cc1cc(C(C)(C)C)cc(c1O)Cc1cc(C(C)(C)C)cc(c1O)Cc1cc(C(C)(C)C)cc(c1O)Cc1cc(C(C)(C)C)cc(c1O)Cc1cc(C(C)(C)C)cc(c1O)Cc1cc(C(C)(C)C)cc(c1O)Cc1cc(C(C)(C)C)cc(c1O)C2`, the activity, negative = inhibition was -3.37% [at 11.4 µM]. For `Cc1ccccc1NS(=O)(=O)c1ccc2[nH]cc(C(=O)NCCCN3CCOCC3)c(=O)c2c1`, the AC50 was 12.6 µM (active). With `CCOc1ccc2nc(C)cc(Nc3ccc4c(c3)OCCO4)c2c1` the “activity, negative = inhibition” value was 13.7%. `O=C(NCCc1c[nH]c2ccccc12)[C@H]1C[C@@H]1[C@H](NP(=O)(c1ccccc1)c1ccccc1)c1ccccc1` was tested, and the AC50 was 2 µM (active). `COc1ccccc1NC(=O)C1=C(C)Nc2nc(-c3ccc(N(C)C)cc3)nn2C1c1ccncc1` (configuration not stated) was tested, and the AC50 was 8.91 µM (active). Work on `O=C(O)C1CCN(c2ncnc3ccc(-c4ccccc4C(F)(F)F)cc23)CC1` yielded an activity, negative = inhibition of 4.43% [at 2.29 µM]. With `CC1(C)Cc2c(sc3c2C(=O)N(c2ccccc2)C2=NCCN23)CS1` the “activity, negative = inhibition” value was -14%. With `COc1ccc(C(=O)CN2C(=O)NC(C)(c3ccccc3)C2=O)cc1OC` (configuration not stated) the AC50 was 3.55 µM (active). `Cc1onc(-c2ccccc2Cl)c1C(=O)Nc1nnc(Cc2ccc(Cl)cc2)s1` was tested, and the AC50 was 1.26 µM (active). In the case of `COc1ccc2nc(SCC(=O)Nc3ccc4c(c3)OCCO4)[nH]c2c1`, the AC50 is reported as 2.24 µM (active).
